The values below come from PubChem BioAssay AID588596 (NMMLSC, 2011).

SMILES strings stand for the structures. Potency and affinity values are given separately. Values without a mark were called inactive. No rule for the calls is given here.

The experiment is described as follows: yeast V-ATPase proton pumping modulator potency, dose response, S. cerevisiae, pHLuorin, cherry pick 1 (AID 588596). Particulars: S. cerevisiae pHLuorin vacuolar pH fluorescence; series mostly up to 33.1 µM; response, % activation: at the top concentration.
On to `Cc1cccc(N=Cc2[nH]c3ccc(Br)c(Cl)c3c2O)c1`, for which the “response, % activation” value is -0.84%. As for `O=C(N1CCCC1)C12CCC3CC(CC(C3)C1)C2`, the “response, % activation” value was -5%. On to `CCOC(=O)Cn1c(=O)c(-c2cc(Br)ccc2N)nc2ccccc21`, for which the “response, % activation” value is 14.8%.

As for `O=C(CCSC1=NCCCN1)c1ccc(F)cc1`, the “response, % activation” value was 12.9%.
